The structures appear in SMILES notation. Among all 310,000 compounds or so, about 14,000 (4.5%) showed an effect of 50% or more. Effects have a minus sign here. This is one part of a sample in which strong results are shown more often than they occur.
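Note: peak tail current of the secondary pulse compared with the same well before compound.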

In this test the target is human ether-à-go-go-related gene (hERG) potassium channel (human, UniProt Q12809). Nature of the test: primary screen, population patch clamp on CHO cells stably expressing hERG; higher = less effect of the substance.
human ether-à-go-go-related gene (hERG) potassium channel, sequence (Q12809 whole entry, looked up): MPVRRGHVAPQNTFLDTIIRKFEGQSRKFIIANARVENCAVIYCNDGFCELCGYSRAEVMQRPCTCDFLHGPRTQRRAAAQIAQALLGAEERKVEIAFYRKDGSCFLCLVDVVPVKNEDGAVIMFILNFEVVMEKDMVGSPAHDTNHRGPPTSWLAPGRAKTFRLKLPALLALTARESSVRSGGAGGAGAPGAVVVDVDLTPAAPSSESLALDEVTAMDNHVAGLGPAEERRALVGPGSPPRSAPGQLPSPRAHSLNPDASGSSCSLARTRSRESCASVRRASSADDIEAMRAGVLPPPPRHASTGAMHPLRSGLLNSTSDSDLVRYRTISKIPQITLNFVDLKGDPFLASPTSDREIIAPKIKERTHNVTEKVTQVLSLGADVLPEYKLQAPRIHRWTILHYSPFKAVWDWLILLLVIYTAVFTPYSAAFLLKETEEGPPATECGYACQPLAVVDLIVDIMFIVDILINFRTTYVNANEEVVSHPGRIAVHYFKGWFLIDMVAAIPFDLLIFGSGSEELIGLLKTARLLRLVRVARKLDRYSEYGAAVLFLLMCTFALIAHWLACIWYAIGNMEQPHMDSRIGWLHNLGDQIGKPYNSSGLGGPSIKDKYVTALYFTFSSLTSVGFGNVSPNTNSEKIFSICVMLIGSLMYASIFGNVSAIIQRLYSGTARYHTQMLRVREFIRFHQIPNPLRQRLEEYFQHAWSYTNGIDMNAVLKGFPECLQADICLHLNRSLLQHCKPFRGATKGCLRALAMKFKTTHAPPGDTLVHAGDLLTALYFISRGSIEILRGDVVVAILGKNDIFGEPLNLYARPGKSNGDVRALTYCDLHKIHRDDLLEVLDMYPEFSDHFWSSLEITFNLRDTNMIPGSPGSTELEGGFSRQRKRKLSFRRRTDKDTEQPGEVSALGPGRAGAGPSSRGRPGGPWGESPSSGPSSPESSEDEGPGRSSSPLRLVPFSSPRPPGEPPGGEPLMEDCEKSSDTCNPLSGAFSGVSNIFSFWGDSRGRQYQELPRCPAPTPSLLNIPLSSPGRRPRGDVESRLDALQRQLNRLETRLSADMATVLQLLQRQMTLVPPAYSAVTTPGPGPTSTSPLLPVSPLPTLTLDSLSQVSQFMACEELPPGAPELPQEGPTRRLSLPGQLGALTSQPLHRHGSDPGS
Take `Cc1ccc(-c2cc(C(=O)NCC3CCCO3)c3ccccc3n2)cc1C` (centres unmarked): the “hERG current change (%, negative = inhibition) at 10uM” value is 12.1%.
As to `COc1cccc(NC(=O)C2C3C=CC(O3)C2C(=O)O)c1` (centres unmarked), the “hERG current change (%, negative = inhibition) at 10uM” value turned out to be 10.6%.
`COc1cc(CNc2nnnn2C)ccc1OCc1c(F)cccc1Cl`: the “hERG current change (%, negative = inhibition) at 10uM” value was 0.756%.
Take `CCn1cc(C(=O)N2CCN(C3CCCCC3)CC2)c2cc(OC)c(OC)cc2c1=O`: the “hERG current change (%, negative = inhibition) at 10uM” value was -20.6%.
As to `COc1ccc(C2SCC(=O)N2c2c(C)n(C)n(-c3ccccc3)c2=O)cc1OC` (centres unmarked), the “hERG current change (%, negative = inhibition) at 10uM” value is recorded as 13.6%.
To `COc1ccc(C2C(C(=O)N3CCCC3)CC(=O)N2c2ccc(OC)cc2)cc1` (centres unmarked) belongs 0.91%.
As for `CCOC(=O)c1sc2nc(SCC(=O)N(CC)CC)n(CCCN3CCCC3=O)c(=O)c2c1C`, the “hERG current change (%, negative = inhibition) at 10uM” value was -32.4%.
`CCOC(=O)CC(=O)Nc1c(C)cc(C)cc1C`: the “hERG current change (%, negative = inhibition) at 10uM” value is 4.74%.
The figure for `O=C(NCCc1c[nH]c2ccccc12)C1CCN(S(=O)(=O)c2ccc(F)cc2)CC1` is -28.3%.
For `Cn1c(=O)n(CCCO)c(=O)c2c1nc1n2CCCN1Cc1ccccc1`, the “hERG current change (%, negative = inhibition) at 10uM” value is reported as -9.65%.
The figure for `COc1ccc(N2CCN(C3CCCN(S(=O)(=O)c4ccccc4)C3)CC2)cc1` (centres unmarked) is -31.1%.
As to `COc1ccc(N2CCN(CC(=O)N3N=CCC3c3ccccc3)CC2)cc1` (centres unmarked), the “hERG current change (%, negative = inhibition) at 10uM” value came out at -2.49%.
Consider `Cc1nc2c([nH]1)C1(CCN(Cc3ccccc3)CC1)C(C#N)=C(N)O2.Cl`, for which the “hERG current change (%, negative = inhibition) at 10uM” value is -52.5%.
Turning to `O=C(OCC(=O)N1CCN(C(=O)c2ccco2)CC1)c1cccc(S(=O)(=O)N2CCc3ccccc32)c1`, the “hERG current change (%, negative = inhibition) at 10uM” value was -84%.
As to `COc1cc(NC(=O)CSc2nc(C)c(C)c(C)n2)c(C)cc1[N+](=O)[O-]`, the “hERG current change (%, negative = inhibition) at 10uM” value is 0.898%.
With `Cc1cccc(NC(=S)N(C)C2CCCCC2)c1`, the “hERG current change (%, negative = inhibition) at 10uM” value is reported as 5.51%.
As for `CCOC(=O)c1ccc(NC(=O)CCc2nc(-c3ccc(Cl)cc3)no2)cc1`, the “hERG current change (%, negative = inhibition) at 10uM” value stood at 8.36%.
To `FC(F)(F)COc1nc(N/N=C/c2cccnc2)nc(N2CCCCC2c2ccccn2)n1` (centres unmarked) belongs -60.8%; to `Cc1cccc(NC(=S)N(CCN(C)C)Cc2cccs2)c1`, -25.8%; to `CCN(CC)S(=O)(=O)c1ccc(C(=O)NCc2cccs2)cc1`, -20.7%.
As for `O=C(CN1CCN(C(=O)C2CCCO2)CC1)Nc1cc(C(F)(F)F)ccc1Cl` (centres unmarked), the “hERG current change (%, negative = inhibition) at 10uM” value is listed as -45.8%.
To `CC(C)(C)n1cnc2cc(NCc3cccs3)ccc21` belongs -28.2%; to `Cc1ccc2nc3c(cc(C(N)=S)c(=N)n3CCCOC(C)C)c(=O)n2c1`, -74.4%.
On to `C=CCc1ccc(OCCCCOc2ccc(C(=O)O)cc2)c(OC)c1`, for which the “hERG current change (%, negative = inhibition) at 10uM” value is recorded as 14%.
For the compound `O=C(NC1C2CC3CC(C2)CC1C3)c1ccc2c(c1)OCO2` (centres unmarked), the “hERG current change (%, negative = inhibition) at 10uM” value was -5.92%.
In the case of `O=C(NNc1ccccc1)C(=O)NNS(=O)(=O)c1ccc(CCCl)cc1`, the “hERG current change (%, negative = inhibition) at 10uM” value is 2.82%.
Turning to `O=C(O)C(=O)O.OC1CCCN(CC(O)COC(c2ccc(F)cc2)c2ccc(F)cc2)C1` (centres unmarked), the “hERG current change (%, negative = inhibition) at 10uM” value is reported as -57.6%.
For the compound `CCCn1c(=O)c(Cc2ccccc2)c(O)c2ccccc21`, the “hERG current change (%, negative = inhibition) at 10uM” value was determined as 1.06%.
With `OC(COc1ccc2cc(Br)ccc2c1)CN1CCN(c2ccccn2)CC1` (centres unmarked), the “hERG current change (%, negative = inhibition) at 10uM” value is 1.85%.
`CCC1CCCN1Cn1cnc2c([nH]c3ccc(C)cc32)c1=O` (centres unmarked): the “hERG current change (%, negative = inhibition) at 10uM” value is recorded as -67.1%.
On to `CCOc1ccccc1CN1CCNC(=O)C1CC(=O)N(C)Cc1nonc1C` (centres unmarked), for which the “hERG current change (%, negative = inhibition) at 10uM” value is 8.59%.
As for `CCOc1cc(N2CCOCC2)c(OCC)cc1NC(=O)CN1CCN(Cc2ccc3c(c2)OCO3)CC1.Cl`, the “hERG current change (%, negative = inhibition) at 10uM” value was -55.8%.
As for `Cc1cccc(-n2c(SCC(=O)Nc3nnc(C)s3)nnc2-c2ccoc2C)c1`, the “hERG current change (%, negative = inhibition) at 10uM” value was -63.9%.
For the compound `C=CCOc1ccc(Br)cc1CNCCCN1CCOCC1.Cl`, the “hERG current change (%, negative = inhibition) at 10uM” value is reported as -27.7%.
As to `Cn1c(N2CCOCC2)c(C#N)c2ccccc21`, the “hERG current change (%, negative = inhibition) at 10uM” value is recorded as -3.19%.
As for `O=C(CCSCc1cccc(Cl)c1)NCCc1ccc(Cl)cc1`, the “hERG current change (%, negative = inhibition) at 10uM” value is 4.09%.
For `Cc1ccc(S(=O)(=O)C2(C(=O)NCc3ccccc3Cl)CC2)cc1`, the “hERG current change (%, negative = inhibition) at 10uM” value is reported as -15.2%.
In the case of `O=C(CN1C(=O)NC2(CCCC2)C1=O)OCc1ccc(Cl)cc1Cl`, the “hERG current change (%, negative = inhibition) at 10uM” value is given as -20.9%.
The figure for `COC(=O)C1=C(C)NC2=C(C(=O)c3ccccc32)C1c1cccc(OC)c1` (centres unmarked) is 4.97%; for `S=c1[nH]nc(COc2cccc(Cl)c2)n1Cc1ccccc1` it is 34.4%.
Turning to `COc1ccccc1NS(=O)(=O)c1cc(C(=O)NCC(c2ccco2)N2CCCCC2)ccc1C` (centres unmarked), the “hERG current change (%, negative = inhibition) at 10uM” value was -48.6%.
Consider `O=C(OCC(=O)N1CCN(C(=O)c2ccco2)CC1)c1ccc(Cl)cc1`, for which the “hERG current change (%, negative = inhibition) at 10uM” value was -38.7%.
For the compound `O=C(COc1ccc([N+](=O)[O-])cc1)N1CCN(c2nnc(-c3ccccc3)c3ccccc23)CC1`, the “hERG current change (%, negative = inhibition) at 10uM” value is reported as -66.5%.
To `O=C(NCCSc1ncc(-c2ccc(F)cc2)[nH]1)c1ccco1` belongs -37.1%; to `O=C(OCC(=O)c1cccs1)C1=COCCO1`, 19.7%; to `c1ccc(Nc2nc(N3CCNCC3)nc(N3CCOCC3)n2)cc1`, -43%.
On to `CCOc1ccc(NC(=O)CN2CCN(CC(=O)Nc3cccc(F)c3)CC2)cc1`, for which the “hERG current change (%, negative = inhibition) at 10uM” value is -86.3%.
